Drawing on ChEMBL document CHEMBL3988442, “University of Dundee, Small-Polar-MMV Screening Library” (2021), this text covers PXC50 for 30 compounds.

The target in this test is T1, Methionyl-tRNA synthetase, putative (Leishmania donovani (strain BPK282A1)) (UniProt E9BF75).
T1 sequence (whole entry): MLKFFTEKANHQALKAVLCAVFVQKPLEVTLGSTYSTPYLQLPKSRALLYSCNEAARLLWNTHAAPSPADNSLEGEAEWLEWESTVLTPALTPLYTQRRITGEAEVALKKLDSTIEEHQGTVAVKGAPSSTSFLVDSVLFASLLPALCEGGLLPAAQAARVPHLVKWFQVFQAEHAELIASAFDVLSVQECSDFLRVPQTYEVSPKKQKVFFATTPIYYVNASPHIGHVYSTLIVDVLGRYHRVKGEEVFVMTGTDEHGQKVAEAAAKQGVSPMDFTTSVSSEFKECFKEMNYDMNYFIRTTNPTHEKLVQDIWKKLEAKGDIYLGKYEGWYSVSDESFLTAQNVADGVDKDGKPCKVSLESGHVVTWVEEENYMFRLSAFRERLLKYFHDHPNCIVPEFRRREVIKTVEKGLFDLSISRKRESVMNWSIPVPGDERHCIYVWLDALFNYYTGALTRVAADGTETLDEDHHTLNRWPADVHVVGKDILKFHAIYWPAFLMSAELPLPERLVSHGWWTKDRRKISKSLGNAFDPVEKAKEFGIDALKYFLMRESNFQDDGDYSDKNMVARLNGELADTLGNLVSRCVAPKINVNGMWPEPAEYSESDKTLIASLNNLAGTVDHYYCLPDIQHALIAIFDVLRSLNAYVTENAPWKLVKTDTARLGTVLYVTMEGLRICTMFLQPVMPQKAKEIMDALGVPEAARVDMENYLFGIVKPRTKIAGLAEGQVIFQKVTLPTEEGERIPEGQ
The test can be described thus: Leishmania donovani Methionine tRNA synthetase (LdMetRS):v7. Dose response assay. It is filed as functional. The arrangement: conc 80 nM, time 150 minutes.

Structures are written as SMILES. Some results are limits rather than exact numbers.

For `CC(C)(C)c1nc(NCCO)c2c3c(sc2n1)CCCC3`, the PXC50 runs as follows: (MAX_EFFECT 6.632653061) less than 4; (MAX_EFFECT 7.323232323) less than 4.
`CS(=O)(=O)N1CCN(c2ccc3ccc(C(=O)NC4Cc5ccccc5C4)cn23)CC1`: the PXC50 is 5.08 (BOTTOM 1.298239116, HILLSLOPE 2.724135748, MAX_EFFECT 51.19617225, TOP 47.98570818) and 4.75 (BOTTOM 7.56395186, HILLSLOPE 1.844448201, MAX_EFFECT 55.57586837, TOP 59.35407924).
`O=C(c1c[nH]cn1)N1CCC(F)(F)C2(CCN(c3cccc(F)c3)C2)C1` (stereo not given): the PXC50 is less than 4 (MAX_EFFECT 45.5399061) and less than 4 (MAX_EFFECT 46.11111111).
Regarding `Cc1cc(C)n(C2=NC(NCCC(C)C)c3c(sc4c3CCCC4)N2)n1` (stereo not given), the PXC50 was less than 4 (MAX_EFFECT 4.798464491) and less than 4 (MAX_EFFECT 13.23763955).
Take `CCOC(=O)c1cnn(-c2nc(C)nc3sc4c(c23)CCC(C)C4)c1N` (stereo not given): the PXC50 reads like this: (MAX_EFFECT 8.465608466) less than 4; (MAX_EFFECT 9.066666667) less than 4.
Consider `COCCN(CC1CC1)c1nc(CCN)nc2sc(C)c(C)c12`, for which the PXC50 runs as follows: (MAX_EFFECT 32.65306122) less than 4; (MAX_EFFECT 36.11111111) less than 4.
The compound `Cc1sc2nc(-c3cccs3)nc(N(C)CC(=O)NC3CC3)c2c1C` registered a PXC50 (MAX_EFFECT 6.361323155) of less than 4 and a PXC50 (MAX_EFFECT 7.808564232) of less than 4.
For the compound `Nc1nc(-c2cccs2)cc(C(F)(F)F)n1`, the PXC50 is less than 4 (MAX_EFFECT 6.382978723) and less than 4 (MAX_EFFECT 7.772020725).
On to `Cc1nc(NC(C(=O)O)C(C)C)c2c3c(sc2n1)CCC3` (stereo not given), for which the PXC50 runs as follows: (MAX_EFFECT 7.537688442) less than 4; (MAX_EFFECT 7.616707617) less than 4.
For `FC1(F)CCN(c2ccccc2)CC12CCN(c1ncccn1)C2` (stereo not given), the PXC50 was less than 4 (MAX_EFFECT 8.920187793) and less than 4 (MAX_EFFECT 12.40740741).
Consider `CS(=O)(=O)N1CCN(c2ccc3cnc(C(=O)NC4CCCC4)cn23)CC1`, for which the PXC50 is, setting by setting: (MAX_EFFECT 8.333333333) less than 4; (MAX_EFFECT 13.54166667) less than 4.
For the compound `Cc1sc2nc(CN3CCOCC3)nc(NS(C)(=O)=O)c2c1C`, the PXC50 runs as follows: (MAX_EFFECT 10.38251366) less than 4; (MAX_EFFECT 12.29946524) less than 4.
For `Cc1nc(N2CCc3ccccc3C2)c2c3c(sc2n1)CCC3`, the PXC50 was 4.58 (BOTTOM 1.539204696, HILLSLOPE 1.85727021, MAX_EFFECT 61.30653266, TOP 67.5568533) and 4.36 (BOTTOM -2.995522408, HILLSLOPE 1.216214635, MAX_EFFECT 78.37837838, TOP 108.7860492).
On to `CS(=O)(=O)N1CCN(c2ccc3ccc(C(=O)NC4CCOCC4)cn23)CC1`, for which the PXC50 worked out at 4.8 (BOTTOM 2.519402955, HILLSLOPE 2.221498876, MAX_EFFECT 53.88127854, TOP 54.22998304) and 4.78 (BOTTOM -4.408166057, HILLSLOPE 3.645653811, MAX_EFFECT 56.79245283, TOP 54.33837105).
Compound `CN1CCC(CNC(=O)c2ccc3ccc(N4CCN(S(C)(=O)=O)CC4)n3c2)CC1` showed a PXC50 (BOTTOM 1.275548684, HILLSLOPE 2.230174864, MAX_EFFECT 66.02870813, TOP 65.69793646) of 4.77 and a PXC50 (BOTTOM -0.677256268, HILLSLOPE 1.919543897, MAX_EFFECT 70.20109689, TOP 75.47637091) of 4.69.
On to `Cc1nc(N2CCNC(=O)CC2C)c2c(CC(C)C)csc2n1` (stereo not given), for which the PXC50 was less than 4 (MAX_EFFECT 4.918032787) and less than 4 (MAX_EFFECT 7.486631016).
In the case of `CO[C@H]1[C@@H]2CC[C@H]1CN(c1nc(C)nc3sccc13)C2`, the PXC50 reads like this: (MAX_EFFECT 8.838383838) less than 4; (MAX_EFFECT 9.693877551) less than 4.
`O=C(NCC1CCCCC1)c1cc(=O)c2cc(O)ccc2o1`: the PXC50 runs as follows: (MAX_EFFECT 0.575815739) less than 4; (MAX_EFFECT 4.306220096) less than 4.
As to `Cc1nc(N2CCC(C)CC2)c2ccsc2n1`, the PXC50 (MAX_EFFECT 9.848484848) is less than 4 and the PXC50 (MAX_EFFECT 11.2244898) was less than 4.
Consider `Cc1nc(N2CC[C@@H](O)C2)c2c3c(sc2n1)CCCC3`, for which the PXC50 is less than 4 (MAX_EFFECT 8.838383838) and less than 4 (MAX_EFFECT 10.20408163).
Turning to `Nc1nc(CSc2ncccn2)nc2sc3c(c12)CCCC3`, the PXC50 is less than 4 (MAX_EFFECT 24.53333333) and less than 4 (MAX_EFFECT 26.98412698).
`COCCNc1nc(-c2cccnc2)nc2sc(C)c(C)c12`: the PXC50 is, setting by setting: (BOTTOM 0.74162584, HILLSLOPE 1.235225767, MAX_EFFECT 62.1761658, TOP 100.0) 4.17; (BOTTOM 1.893882354, HILLSLOPE 1.640156685, MAX_EFFECT 57.9787234, TOP 75.89886764) 4.31.
Take `FC1(F)CCN(Cc2ccncc2)CC12CCN(c1cnccn1)C2` (stereo not given): the PXC50 was less than 4 (MAX_EFFECT 2.721088435) and less than 4 (MAX_EFFECT 15.70093458).
`Fc1cccc(OC[C@@H]2CCCN2)c1Oc1ccc(Cl)cc1` displayed a PXC50 (MAX_EFFECT 8.488612836) of less than 4 and a PXC50 (MAX_EFFECT 13.00639659) of less than 4.
Take `CS(=O)(=O)N1CCN(c2ccc3ccc(C(=O)NCCS(=O)(=O)N4CCOCC4)cn23)CC1`: the PXC50 was 5 (BOTTOM 0.75923045, HILLSLOPE 2.636958023, MAX_EFFECT 55.02392344, TOP 52.30756256) and 4.85 (BOTTOM 6.938223691, HILLSLOPE 3.502169957, MAX_EFFECT 60.32906764, TOP 60.07357055).
`Cc1sc2nc(-c3cccnc3)nc(N3CCCC(CO)C3)c2c1C` (stereo not given): the PXC50 runs as follows: (BOTTOM 0.693465662, HILLSLOPE 1.473836838, MAX_EFFECT 56.47668394, TOP 100.0) 4.07; (BOTTOM -1.655591932, HILLSLOPE 1.509629481, MAX_EFFECT 54.25531915, TOP 100.0) 4.06.
On to `FC(F)(F)c1nc(N2CCCC2)nc2c1CCCCC2`, for which the PXC50 (MAX_EFFECT 2.290076336) was less than 4 and the PXC50 (MAX_EFFECT 5.793450882) is less than 4.
Regarding `Cc1nc(NCCCO)c2c(-c3cccs3)csc2n1`, the PXC50 is less than 4 (MAX_EFFECT 5.852417303) and less than 4 (MAX_EFFECT 7.808564232).
In the case of `COc1ccc2c(c1)COB2O`, the PXC50 is less than 4 (MAX_EFFECT 5.094339623) and less than 4 (MAX_EFFECT 9.589041096).
As for `CCc1nc(NCCCOC)c2c3c(sc2n1)CCC3`, the PXC50 runs as follows: (MAX_EFFECT 10.43256997) less than 4; (MAX_EFFECT 14.35768262) less than 4.
